Results taken from the supplement of paper PMC10849652.
Of roughly 8,800 targets only a part is listed; those with a hit were picked by preference. About 0.5% of all pairs of compound and target were hits.

How the values were obtained:
Experiment in all cases: log2 fold change, soluble protein after heating vs DMSO (PISA); higher = thermal stabilisation; K562 lysate, 10 uM; active = over 0.2 and 3.5 SD of the protein, either way, in both replicates (recomputed)
[1] = compound: Cc1cn(-c2cc(NC(=O)c3ccc(C)c(Nc4nccc(-c5cccnc5)n4)c3)cc(C(F)(F)F)c2)cn1 [nilotinib]
Method in brief: (§1)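 The values are log-two fold changes in thermal stability compared with solvent controls and come from duplicates. They were obtained by TMTpro 16plex LC-MS/MS, with channel sums equalised, on the supernatant after 21,000xg for 90 min. That supernatant came from crude K562 extract at 1 mg/mL protein treated with 10 μM compound for 30 min, heated for 3 min across 48°C-58°C, pooled and brought to 0.5% NP-40 at 4°C.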

[2] = compound: Cc1nc(Nc2n[nH]c3c2CN(C(=O)N[C@H](CN(C)C)c2ccccc2)C3(C)C)c2sccc2n1
Method in brief: as §1

[3] = compound: Cc1nc(Nc2ncc(C(=O)Nc3c(C)cccc3Cl)s2)cc(N2CCN(CCO)CC2)n1 [dasatinib]
Method in brief: as §1

[4] = compound: Cc1ncc(-c2ccnc(Nc3ccc(S(C)(=O)=O)cc3)n2)n1C(C)C
Method in brief: as §1

[5] = compound: Cn1cc(-c2ccc3c(c2)CCN3C(=O)Cc2cccc(C(F)(F)F)c2)c2c(N)ncnc21
Method in brief: as §1

[6] = compound: Cn1cc(CNCC2CCN(c3ncc(C(=O)NO)cn3)CC2)c2ccccc21 [quisinostat]
Method in brief: as §1

[7] = compound: Cn1cncc1[C@@](N)(c1ccc(Cl)cc1)c1ccc2c(c1)c(-c1cccc(Cl)c1)cc(=O)n2C [tipifarnib]
Method in brief: as §1

[8] = compound: NC(=O)Nc1cc(-c2cccc(F)c2)sc1C(=O)N[C@H]1CCCNC1
Method in brief: as §1

[9] = compound: NC(=O)c1cnc(N[C@@H]2CCCC[C@@H]2N)nc1Nc1cccc(-n2nccn2)c1
Method in brief: as §1

[10] = compound: NC1(c2ccc(-c3nc4ccn5c(=O)[nH]nc5c4cc3-c3ccccc3)cc2)CCC1
Method in brief: as §1

Measured: log2 fold change

PDCD4 (UniProt Q53EL6)
inactive: [1] 0.028 | [2] 0.019 | [3] -0.026 | [4] 0.035 | [5] 0.005 | [6] -0.044 | [7] -0.008 | [8] -0.01 | [9] 0.009 | [10] -0.013

PRKCD (UniProt Q05655)
inactive: [1] 0.002 | [2] 0.193 | [3] -0.053 | [4] 0.056 | [5] 0 | [6] 0.002 | [7] -0.013 | [8] -0.013 | [9] 0.218 | [10] 0.021

PPME1 isoform 4 (UniProt Q9Y570)
Chain of UniProt Q9Y570 (Q9Y570 whole entry, looked up): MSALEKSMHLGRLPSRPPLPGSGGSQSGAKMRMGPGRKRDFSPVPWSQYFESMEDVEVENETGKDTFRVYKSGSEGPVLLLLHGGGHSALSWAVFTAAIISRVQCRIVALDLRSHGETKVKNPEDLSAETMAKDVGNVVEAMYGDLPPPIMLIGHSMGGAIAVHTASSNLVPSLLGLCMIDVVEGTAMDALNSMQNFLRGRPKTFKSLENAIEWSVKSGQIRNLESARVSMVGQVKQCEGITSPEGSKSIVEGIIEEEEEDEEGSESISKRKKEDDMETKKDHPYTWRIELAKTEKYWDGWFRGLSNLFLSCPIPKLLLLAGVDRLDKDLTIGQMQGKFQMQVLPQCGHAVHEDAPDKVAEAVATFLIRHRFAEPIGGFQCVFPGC
inactive: [1] 0.01 | [2] -0.053 | [3] -0.008 | [4] -0.025 | [5] -0.003 | [6] 0.018 | [7] 0.01 | [8] -0.03 | [9] -0.016 | [10] 0.041

PRKRA (UniProt O75569)
inactive: [1] 0 | [2] -0.001 | [3] -0.01 | [4] 0.034 | [5] 0.029 | [6] -0.058 | [7] 0.016 | [8] 0.036 | [9] 0.012 | [10] -0.043

PPFIA2 (UniProt O75334)
Chain of UniProt O75334 (O75334 whole entry, looked up): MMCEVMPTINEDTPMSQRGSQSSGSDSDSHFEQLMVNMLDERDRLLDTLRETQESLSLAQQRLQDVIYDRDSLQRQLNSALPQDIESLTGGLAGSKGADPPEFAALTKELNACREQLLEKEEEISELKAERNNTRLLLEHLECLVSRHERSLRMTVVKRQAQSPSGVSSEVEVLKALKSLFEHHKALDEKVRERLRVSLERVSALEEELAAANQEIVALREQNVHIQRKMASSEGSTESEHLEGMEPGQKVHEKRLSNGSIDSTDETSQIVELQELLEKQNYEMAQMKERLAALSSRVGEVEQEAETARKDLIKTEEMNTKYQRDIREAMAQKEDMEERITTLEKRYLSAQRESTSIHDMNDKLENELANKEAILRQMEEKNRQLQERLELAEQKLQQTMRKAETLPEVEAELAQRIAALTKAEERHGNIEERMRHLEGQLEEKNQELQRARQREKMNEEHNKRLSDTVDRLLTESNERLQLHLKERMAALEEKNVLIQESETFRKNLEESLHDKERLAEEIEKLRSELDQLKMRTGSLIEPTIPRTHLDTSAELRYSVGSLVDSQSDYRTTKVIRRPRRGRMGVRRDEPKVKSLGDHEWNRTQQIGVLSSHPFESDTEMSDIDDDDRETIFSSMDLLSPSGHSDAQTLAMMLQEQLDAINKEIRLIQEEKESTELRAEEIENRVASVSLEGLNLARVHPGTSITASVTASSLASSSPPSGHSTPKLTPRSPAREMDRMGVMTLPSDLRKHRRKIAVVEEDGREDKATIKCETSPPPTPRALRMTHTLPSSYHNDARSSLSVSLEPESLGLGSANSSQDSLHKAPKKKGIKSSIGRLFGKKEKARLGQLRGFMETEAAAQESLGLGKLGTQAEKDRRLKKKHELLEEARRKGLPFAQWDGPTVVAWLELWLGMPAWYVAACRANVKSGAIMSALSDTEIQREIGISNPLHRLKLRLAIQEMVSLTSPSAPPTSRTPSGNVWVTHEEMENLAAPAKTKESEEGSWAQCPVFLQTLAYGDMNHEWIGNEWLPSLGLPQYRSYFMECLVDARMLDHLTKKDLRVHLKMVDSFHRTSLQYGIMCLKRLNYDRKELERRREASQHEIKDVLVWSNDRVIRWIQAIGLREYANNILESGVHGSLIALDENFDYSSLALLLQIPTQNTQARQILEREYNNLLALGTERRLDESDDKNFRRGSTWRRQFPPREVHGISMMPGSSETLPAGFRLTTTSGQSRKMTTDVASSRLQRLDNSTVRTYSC
inactive: [1] -0.046 | [2] 0.027 | [3] -0.064 | [4] -0.022 | [5] 0.01 | [6] -0.238 | [7] -0.029 | [8] 0.017 | [9] 0.024 | [10] -0.089

PRKCSH isoform 2 (UniProt P14314)
Chain of UniProt P14314 (P14314 whole entry, looked up): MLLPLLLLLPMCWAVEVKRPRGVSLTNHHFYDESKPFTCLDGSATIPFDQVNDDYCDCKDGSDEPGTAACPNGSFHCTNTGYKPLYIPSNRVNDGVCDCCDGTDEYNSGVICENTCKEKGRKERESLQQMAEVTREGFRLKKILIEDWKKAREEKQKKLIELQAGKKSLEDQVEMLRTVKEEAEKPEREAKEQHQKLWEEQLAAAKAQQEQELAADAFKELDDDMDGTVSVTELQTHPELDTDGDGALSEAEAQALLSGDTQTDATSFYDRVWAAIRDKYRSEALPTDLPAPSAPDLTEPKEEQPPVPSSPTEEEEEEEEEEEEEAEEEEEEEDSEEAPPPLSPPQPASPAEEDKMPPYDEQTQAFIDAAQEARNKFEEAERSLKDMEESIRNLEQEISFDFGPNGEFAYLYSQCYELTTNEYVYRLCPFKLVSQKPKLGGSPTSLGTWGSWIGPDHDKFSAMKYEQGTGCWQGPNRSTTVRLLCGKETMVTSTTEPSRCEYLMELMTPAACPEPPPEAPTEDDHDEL
inactive: [1] -0.004 | [2] 0.099 | [3] 0.088 | [4] 0.116 | [5] 0.003 | [6] -0.157 | [7] -0.081 | [8] -0.079 | [9] 0.038 | [10] -0.192

PDXK (UniProt O00764)
Chain of UniProt O00764 (O00764 whole entry, looked up): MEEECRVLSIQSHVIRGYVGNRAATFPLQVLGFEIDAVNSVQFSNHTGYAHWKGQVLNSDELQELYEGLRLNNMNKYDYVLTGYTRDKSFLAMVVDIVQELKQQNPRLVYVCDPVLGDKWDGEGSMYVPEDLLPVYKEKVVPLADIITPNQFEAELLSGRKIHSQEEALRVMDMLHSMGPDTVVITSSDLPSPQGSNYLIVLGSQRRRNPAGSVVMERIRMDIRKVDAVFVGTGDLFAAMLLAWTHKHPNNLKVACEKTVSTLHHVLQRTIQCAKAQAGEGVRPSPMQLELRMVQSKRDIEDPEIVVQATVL
inactive: [1] 0.123 | [2] -0.031 | [3] 0.005 | [4] 0.055 | [5] -0.003 | [6] -0.03 | [7] 0.012 | [8] -0.008 | [9] -0.008 | [10] -0.023

PHC1 (UniProt P78364)
inactive: [1] 0.054 | [2] 0.023 | [3] 0.087 | [4] -0.024 | [5] -0.049 | [6] -0.003 | [7] -0.02 | [8] 0.003

POLR2G (UniProt P62487)
inactive: [1] 0.01 | [2] -0.02 | [3] -0.024 | [4] 0.007 | [5] 0 | [6] 0.01 | [7] 0.007 | [8] 0.001 | [9] 0.011 | [10] -0.016

PTP4A1 (UniProt Q93096)
Chain of UniProt Q93096 (Q93096 whole entry, looked up): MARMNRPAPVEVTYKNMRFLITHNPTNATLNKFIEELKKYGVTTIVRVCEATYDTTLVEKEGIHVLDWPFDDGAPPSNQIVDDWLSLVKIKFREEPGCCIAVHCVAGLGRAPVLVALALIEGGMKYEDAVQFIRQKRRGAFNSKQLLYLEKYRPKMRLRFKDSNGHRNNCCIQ
inactive: [1] -0.035 | [2] 0.005 | [3] 0.026 | [4] -0.057 | [5] 0 | [6] 0.151 | [7] 0.011 | [8] -0.059 | [9] -0.011 | [10] -0.029

PWP2 (UniProt Q15269)
inactive: [1] 0.016 | [2] -0.006 | [3] -0.033 | [4] -0.032 | [5] -0.023 | [6] -0.056 | [7] 0.004 | [8] 0.036 | [9] -0.022 | [10] 0.011

PRPF38A (UniProt Q8NAV1)
inactive: [1] 0.076 | [2] 0.018 | [3] -0.055 | [4] -0.088 | [5] -0.001 | [7] -0.016 | [8] 0.092 | [9] 0.003 | [10] 0.049
active: [6] -0.452

PFN1 (UniProt P07737)
inactive: [1] -0.002 | [2] 0.002 | [3] 0.022 | [4] -0.008 | [5] -0.006 | [6] 0.008 | [7] 0.03 | [8] -0.018 | [9] -0.018 | [10] 0.014

PPIE (UniProt Q9UNP9)
Chain of UniProt Q9UNP9 (Q9UNP9 whole entry, looked up): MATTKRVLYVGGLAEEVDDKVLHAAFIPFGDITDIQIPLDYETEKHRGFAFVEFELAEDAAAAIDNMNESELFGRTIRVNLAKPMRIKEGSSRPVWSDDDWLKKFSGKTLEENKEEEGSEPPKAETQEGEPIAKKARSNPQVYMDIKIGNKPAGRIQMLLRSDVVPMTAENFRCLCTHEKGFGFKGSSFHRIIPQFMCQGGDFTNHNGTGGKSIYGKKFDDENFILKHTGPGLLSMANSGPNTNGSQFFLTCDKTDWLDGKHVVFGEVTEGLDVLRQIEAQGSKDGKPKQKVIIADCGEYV
inactive: [1] -0.027 | [2] 0.017 | [3] -0.017 | [4] -0.01 | [5] -0.016 | [6] -0.091 | [7] -0.003 | [8] -0.018 | [9] 0.04 | [10] -0.034

PRIM2 (UniProt P49643)
inactive: [1] 0.052 | [2] 0.007 | [3] -0.038 | [4] -0.012 | [5] 0.02 | [6] -0.027 | [7] -0.037 | [8] 0.018 | [9] -0.001 | [10] -0.021

PRKAR2B (UniProt P31323)
inactive: [1] 0.023 | [2] -0.078 | [3] -0.104 | [4] 0.013 | [5] 0.031 | [6] 0.073 | [7] 0.019 | [8] -0.1 | [9] -0.028 | [10] 0.013

POMP (UniProt Q9Y244)
Chain of UniProt Q9Y244 (Q9Y244 whole entry, looked up): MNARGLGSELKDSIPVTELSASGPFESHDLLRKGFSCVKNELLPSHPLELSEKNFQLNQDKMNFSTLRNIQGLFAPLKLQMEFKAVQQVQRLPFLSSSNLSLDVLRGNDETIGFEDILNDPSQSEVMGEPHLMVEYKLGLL
inactive: [1] 0.021 | [2] 0.057 | [3] 0.048 | [5] 0 | [6] -0.054 | [7] -0.046 | [8] -0.007 | [9] 0.039 | [10] -0.002
active: [4] 0.301

PFDN2 (UniProt Q9UHV9)
inactive: [1] -0.011 | [2] 0.013 | [3] 0.008 | [4] -0.045 | [5] -0.019 | [6] 0.037 | [7] 0 | [8] -0.018 | [9] -0.028 | [10] 0.053

PPP2R5C isoform 5 (UniProt Q13362)
Chain of UniProt Q13362 (Q13362 whole entry, looked up): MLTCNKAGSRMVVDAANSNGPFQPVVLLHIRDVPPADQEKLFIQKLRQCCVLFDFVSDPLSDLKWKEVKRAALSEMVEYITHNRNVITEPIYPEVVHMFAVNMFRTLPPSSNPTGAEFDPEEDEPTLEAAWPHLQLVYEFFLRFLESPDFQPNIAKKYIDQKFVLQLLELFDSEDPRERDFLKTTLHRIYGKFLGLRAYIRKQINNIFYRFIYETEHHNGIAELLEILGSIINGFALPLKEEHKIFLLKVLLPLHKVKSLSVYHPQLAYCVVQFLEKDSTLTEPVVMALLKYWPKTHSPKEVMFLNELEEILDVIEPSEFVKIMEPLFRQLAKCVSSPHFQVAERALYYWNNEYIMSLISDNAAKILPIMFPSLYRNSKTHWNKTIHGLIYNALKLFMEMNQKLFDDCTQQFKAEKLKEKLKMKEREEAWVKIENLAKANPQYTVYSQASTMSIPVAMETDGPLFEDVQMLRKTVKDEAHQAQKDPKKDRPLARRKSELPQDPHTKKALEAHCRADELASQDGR
inactive: [1] 0.016 | [2] 0.003 | [3] -0.053 | [4] 0.022 | [5] -0.005 | [6] 0.016 | [7] 0.074 | [8] 0.032 | [9] 0.059 | [10] -0.019

PDCD6IP (UniProt Q8WUM4)
Chain of UniProt Q8WUM4 (Q8WUM4 whole entry, looked up): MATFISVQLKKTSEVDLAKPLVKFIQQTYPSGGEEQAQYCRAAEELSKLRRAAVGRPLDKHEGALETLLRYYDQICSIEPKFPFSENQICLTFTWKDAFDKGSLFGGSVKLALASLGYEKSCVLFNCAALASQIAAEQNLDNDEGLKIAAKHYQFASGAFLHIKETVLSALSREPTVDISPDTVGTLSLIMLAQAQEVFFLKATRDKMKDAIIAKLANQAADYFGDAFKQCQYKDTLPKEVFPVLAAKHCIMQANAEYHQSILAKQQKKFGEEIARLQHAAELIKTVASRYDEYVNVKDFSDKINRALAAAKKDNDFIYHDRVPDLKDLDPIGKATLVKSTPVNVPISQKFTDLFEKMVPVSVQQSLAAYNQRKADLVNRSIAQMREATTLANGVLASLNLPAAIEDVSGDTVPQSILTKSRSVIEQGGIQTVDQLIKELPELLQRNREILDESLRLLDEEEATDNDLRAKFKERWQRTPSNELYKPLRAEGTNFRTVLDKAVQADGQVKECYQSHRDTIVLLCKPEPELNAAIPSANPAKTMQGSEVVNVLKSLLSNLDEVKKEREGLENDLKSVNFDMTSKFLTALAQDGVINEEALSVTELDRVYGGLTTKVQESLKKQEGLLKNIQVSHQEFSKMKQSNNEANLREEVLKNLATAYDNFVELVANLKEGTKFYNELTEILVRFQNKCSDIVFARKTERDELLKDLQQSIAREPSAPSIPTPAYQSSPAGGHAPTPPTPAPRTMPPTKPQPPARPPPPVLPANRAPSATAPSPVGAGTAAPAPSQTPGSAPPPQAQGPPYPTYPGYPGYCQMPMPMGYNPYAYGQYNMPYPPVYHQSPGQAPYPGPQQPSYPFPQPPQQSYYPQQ
inactive: [1] 0.059 | [2] -0.045 | [3] -0.023 | [4] -0.006 | [5] 0.049 | [6] 0.001 | [7] 0.06 | [8] 0 | [9] -0.058 | [10] -0.032

PHGDH (UniProt O43175)
inactive: [1] 0.013 | [2] -0.025 | [3] -0.077 | [4] 0.005 | [5] 0.021 | [6] -0.032 | [7] 0.018 | [8] -0.032 | [9] 0.006 | [10] 0.054

PGLS (UniProt O95336)
inactive: [1] 0.008 | [2] -0.021 | [3] 0.001 | [4] 0.168 | [5] 0.022 | [6] 0.017 | [7] -0.013 | [8] -0.017 | [9] -0.073 | [10] 0.014

PIP4K2A (UniProt P48426)
inactive: [1] 0.041 | [2] -0.006 | [3] 0.068 | [4] 0.141 | [5] 0.046 | [6] -0.001 | [7] -0.062 | [8] 0.039 | [9] -0.012 | [10] -0.056

PMPCA (UniProt Q10713)
inactive: [1] 0.005 | [2] 0.052 | [4] 0 | [5] -0.017 | [6] -0.041 | [7] 0.187 | [8] -0.013 | [9] -0.009 | [10] 0.003
active: [3] 0.672

PRKACB isoform 2 (UniProt P22694)
inactive: [1] -0.076 | [3] 0.025 | [4] 0.091 | [5] -0.028 | [6] -0.033 | [7] -0.063 | [9] 0.177 | [10] -0.025
active: [2] 0.818 | [8] 0.538

PPP1R11 (UniProt O60927)
inactive: [1] -0.03 | [2] 0.035 | [3] -0.051 | [4] 0.074 | [5] -0.055 | [6] -0.131 | [7] -0.001 | [8] 0.01 | [9] -0.067 | [10] 0.078

PIR (UniProt O00625)
inactive: [1] 0.011 | [2] -0.011 | [3] 0.027 | [4] 0.012 | [5] 0.023 | [6] 0.011 | [7] 0.005 | [8] 0.02 | [9] -0.009 | [10] -0.046

PUS3 (UniProt Q9BZE2)
Chain of UniProt Q9BZE2 (Q9BZE2 whole entry, looked up): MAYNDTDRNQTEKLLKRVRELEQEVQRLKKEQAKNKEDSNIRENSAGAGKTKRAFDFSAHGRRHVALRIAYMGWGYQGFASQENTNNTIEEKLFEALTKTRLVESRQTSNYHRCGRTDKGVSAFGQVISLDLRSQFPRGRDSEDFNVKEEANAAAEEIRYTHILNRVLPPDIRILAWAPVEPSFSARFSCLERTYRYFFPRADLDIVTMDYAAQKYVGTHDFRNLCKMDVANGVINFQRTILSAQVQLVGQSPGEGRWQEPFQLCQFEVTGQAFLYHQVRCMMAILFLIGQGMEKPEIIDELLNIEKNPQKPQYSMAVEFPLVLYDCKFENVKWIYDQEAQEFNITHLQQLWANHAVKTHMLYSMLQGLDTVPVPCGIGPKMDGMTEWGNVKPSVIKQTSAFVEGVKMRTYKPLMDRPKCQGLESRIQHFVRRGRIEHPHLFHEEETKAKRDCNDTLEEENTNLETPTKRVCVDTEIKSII
inactive: [1] -0.019 | [2] 0.045 | [3] -0.063 | [4] -0.042 | [5] 0.145 | [6] 0.078 | [7] -0.007 | [8] -0.003 | [9] 0.023 | [10] 0.075
